These results are taken from PubChem BioAssay (Tox21).

SMILES strings stand for the structures. Records with an inconclusive call do not appear. Calls of active or inactive are those of the source. Unless noted, calls come from the whole dose curve; as a rule, active = well fitted curve in the direction sought with a large enough effect in the repeat runs; inconclusive = weak or mixed curves; inactive = no such curve, though single readings can be large; an effect the other way counts as inactive or inconclusive.

Experiment [1] deals with Progesterone receptor (Homo sapiens) (UniProt P06401). Description: qHTS assay to identify small molecule agonists of the progesterone receptor (PR) signaling pathway (AID 1346784; calls by dose curve; note: nearly all actives have a fitted effect of over 30% in size). Put shortly:
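HEK 293T PR-UAS-bla reporter cells, 2% charcoal-stripped FBS; 6 hr settle at 37C/5% CO2, compound (DMSO) 16 hr, LiveBLAzer B/G FRET substrate 2 hr RT, fluorescence intensity read.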
On the technique in general: qHTS replaces the single test concentration by a dilution series.

For experiment [2] the target is unchanged. Description: qHTS assay to identify small molecule antagonists of the progesterone receptor (PR) signaling pathway (AID 1346795; active = well fitted inhibition curve with a large enough effect in the signal ratio in the repeat runs, not every such curve was filed as active; the % refers to the signal ratio; note: potency is the fitted concentration of half-maximal effect). The method in brief:
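Beta-lactamase reporter, HEK293T PR-UAS-bla line; 2% charcoal-stripped FBS; 6 hr pre-incubation, 37C/5% CO2. Compound + R5020 1 nM final, 16 hr. LiveBLAzer B/G FRET substrate, 2 hr RT; fluorescence intensity read.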

Experiment [3] in a line: qHTS assay to identify small molecule antagonists of the TGF-beta/Smad signaling pathway - cell viability counter screen (AID 1346824). Note: nearly all actives have a fitted effect of over 50% in size. Put shortly:
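SBE-bla HEK 293T cells, incubated overnight, then compound plus 0.25 ng/mL TGF-beta1 (stock added) for 5 hr at 37 C. Viability was read in the same wells by CellTiter-Glo luminescence after 30 min at room temperature.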

The nature of experiment [4]: qHTS assay to identify small molecule agonists of the TGF-beta/Smad signaling pathway - cell viability counter screen (AID 1346829). Note: top concentration of the series differs between compounds; nearly all actives have a fitted effect of over 45% in size. The method in brief:
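Same-well cytotoxicity: CellTiter-Glo added after the 2 hr room-temperature beta-lactamase substrate step, luminescence measured 30 min later; cells had 5 hr of compound at 37 C.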

The nature of experiment [5]: qHTS assay to identify small molecule agonists of the TGF-beta/Smad signaling pathway (AID 1346859; active = well fitted activation curve with a large enough effect in the signal ratio in the repeat runs, not every such curve was filed as active; the % refers to the signal ratio; note: series mostly up to about 77 µM). The method in brief: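 Read-out: fluorescence at 460 and 530 nm (405 nm excitation) after a 2 hr room-temperature incubation with beta-lactamase FRET substrate. SBE-bla HEK 293T cells had been treated with test compounds for 5 hr at 37 C.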
Experiment [6] is described as follows: Human pregnane X receptor (PXR) small molecule agonists, qHTS cell viability counter screen (AID 1346977). Note: nearly all actives have a fitted effect of over 50% in size. Note: potency is the fitted concentration of half-maximal effect. The method in brief:
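Fluorescence read-out (CellTiter-Fluor) of viability in PXR-Luc HepG2 cells, multiplexed with the luciferase agonist read. Compounds in DMSO added after 5hr plating; 24hr total exposure at 37C, 5% CO2.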

Experiment [7] deals with Thyrotropin-releasing hormone receptor (Homo sapiens) (UniProt P34981). As to the kind of experiment: qHTS assay to identify small molecule antagonists of the thyrotropin-releasing hormone receptor (TRHR) signaling pathway (AID 1346877; active = well fitted inhibition curve with a large enough effect in the repeat runs, not every such curve was filed as active; note: series mostly up to about 51 µM). The method in brief:
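Overnight-plated (18 h, 37 °C) HEK293 cells expressing TRHR were dye-loaded 2 h, treated with compound, then stimulated with TRH at 1 nM final. Fluorescence intensity was captured every second for 3 min.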

Experiment [8] shares this target. Description: qHTS assay to identify small molecule agonists of the thyrotropin-releasing hormone receptor (TRHR) signaling pathway (AID 1346891; calls by dose curve;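 note: HEK293 cells expressing TRHR with calcium dye readout; series mostly up to about 58 µM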). The method in brief:
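HEK293/TRHR cells, 1500 per well, 18 h 37 °C; Ca dye 2 h 37 °C; pin-tool compound addition (agonist mode); kinetic fluorescence 3 min, 1 s reads; 15 concentrations, triplicate.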

Experiment [9] is described as follows: qHTS assay to identify small molecule antagonists of the progesterone receptor (PR) signaling pathway - cell viability counter screen (AID 1346798). Note: nearly all actives have a fitted effect of over 50% in size. Note: potency is the fitted concentration of half-maximal effect. Put shortly:
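Luminescence readout (CellTiter-Glo, 30 min, RT) of viability in PR-UAS-bla HEK293T cells exposed to compound and R5020 agonist for 16 hr at 37C, 5% CO2; run in the same wells as the beta-lactamase reporter read.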

A short description of experiment [10]: qHTS assay to identify small molecule agonists of the progesterone receptor (PR) signaling pathway - cell viability counter screen (AID 1346799; calls by dose curve; note: nearly all actives have a fitted effect of over 45% in size; note: potency is the fitted concentration of half-maximal effect). The method in brief:
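HEK293T PR-UAS-bla, 3,000 cells/well, 2% charcoal-stripped FBS; 6 h settle, compound 16 h at 37C/5% CO2; LiveBLAzer 2 h RT, then CellTiter-Glo 30 min RT, luminescence read.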

Sequence of Thyrotropin-releasing hormone receptor (Homo sapiens) (P34981 whole entry, looked up): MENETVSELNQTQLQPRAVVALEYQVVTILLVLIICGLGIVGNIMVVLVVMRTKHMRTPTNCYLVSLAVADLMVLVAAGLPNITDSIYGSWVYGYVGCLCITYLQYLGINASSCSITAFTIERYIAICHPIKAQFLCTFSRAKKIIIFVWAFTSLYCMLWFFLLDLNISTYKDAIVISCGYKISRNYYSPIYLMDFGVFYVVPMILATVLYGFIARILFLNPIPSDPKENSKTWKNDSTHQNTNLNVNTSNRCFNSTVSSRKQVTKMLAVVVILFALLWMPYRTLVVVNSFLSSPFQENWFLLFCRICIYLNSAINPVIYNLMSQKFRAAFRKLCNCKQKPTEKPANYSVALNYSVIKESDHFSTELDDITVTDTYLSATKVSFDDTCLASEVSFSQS
Sequence of Progesterone receptor (Homo sapiens) (P06401 whole entry, looked up): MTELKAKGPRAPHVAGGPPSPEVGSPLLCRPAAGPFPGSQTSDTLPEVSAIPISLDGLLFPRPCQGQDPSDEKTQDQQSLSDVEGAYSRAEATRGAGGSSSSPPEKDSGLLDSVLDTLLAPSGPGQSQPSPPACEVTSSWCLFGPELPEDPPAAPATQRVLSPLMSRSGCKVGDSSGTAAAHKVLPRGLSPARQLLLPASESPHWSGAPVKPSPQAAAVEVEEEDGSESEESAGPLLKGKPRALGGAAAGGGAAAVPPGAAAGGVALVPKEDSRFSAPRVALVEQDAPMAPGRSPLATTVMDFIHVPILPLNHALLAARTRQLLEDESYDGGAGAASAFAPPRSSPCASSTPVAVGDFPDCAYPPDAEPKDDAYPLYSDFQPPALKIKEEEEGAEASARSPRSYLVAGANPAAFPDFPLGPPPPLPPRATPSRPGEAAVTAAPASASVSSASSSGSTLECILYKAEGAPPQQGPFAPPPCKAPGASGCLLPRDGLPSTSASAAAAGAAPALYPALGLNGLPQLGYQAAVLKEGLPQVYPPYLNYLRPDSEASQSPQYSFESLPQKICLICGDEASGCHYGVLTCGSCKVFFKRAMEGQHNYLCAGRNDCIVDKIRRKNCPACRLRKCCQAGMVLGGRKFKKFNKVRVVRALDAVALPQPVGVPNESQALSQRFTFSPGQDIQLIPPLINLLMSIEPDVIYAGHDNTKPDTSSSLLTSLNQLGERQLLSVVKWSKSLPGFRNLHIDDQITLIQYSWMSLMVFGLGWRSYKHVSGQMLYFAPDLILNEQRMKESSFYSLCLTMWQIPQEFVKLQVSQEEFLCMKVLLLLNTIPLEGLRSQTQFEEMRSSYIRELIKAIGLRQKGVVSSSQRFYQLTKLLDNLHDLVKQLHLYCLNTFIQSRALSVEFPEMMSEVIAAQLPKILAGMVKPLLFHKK

For the compound `C[N+]1(C)[C@@H]2CC[C@H]1CC(OC(=O)C(CO)c1ccccc1)C2` (some centres undefined), the Potency result in experiment [1], in [2], in [3], in experiment [4] and in experiment [6] was “inactive” throughout. The outcome in experiment [5] was inactive.
With `COC(=O)N(OC)c1ccccc1COc1ccn(-c2ccc(Cl)cc2)n1`, the Potency entry in experiment [1], in experiment [3], in experiment [7] and in experiment [8] was “inactive” in each case. The figures for the Potency in [2] and in experiment [6] were 4.86 µM (active) and 5.45 µM (active), respectively. Also, the compound was called inactive in experiment [5].
For `Cc1c([N+](=O)[O-])cc2c(c1[N+](=O)[O-])C(C)(C)CC2(C)C`, the Potency entry in [1], in experiment [9], in experiment [10], in experiment [7], in [8] and in [6] was “inactive” throughout. Moreover, the outcome in [5] was inactive.
For the compound `ClSC(Cl)(Cl)Cl`, the Potency entry in experiment [1], in [9], in experiment [10], in [3], in experiment [4] and in experiment [7] was “inactive” in each case. Besides, the Potency entry in experiment [8] and in experiment [6] was “inactive” each time. For the same compound, the compound was called inactive in [5].
On to `CCC(C)c1cccc(C(C)CC)c1O` (centres undefined), for which the Potency result in experiment [1], in [9], in experiment [10], in [4], in experiment [7] and in experiment [8] was “inactive” in each case. Further, the Potency entry in experiment [6] is “inactive”. Moreover, in [5], the result was inactive.
On to `C[C@H]1[C@H](c2ccc(Cl)cc2)SC(=O)N1C(=O)NC1CCCCC1`, for which the Potency result in experiment [1], in experiment [4], in [7] and in [8] was “inactive” throughout. Besides, in [2], the Potency is 13.7 µM (active). Further, the compound was called inactive in experiment [5].
Regarding `CC(Cl)CCl` (centres undefined), the Potency entry in [1], in [9], in [10], in experiment [3] and in experiment [6] was “inactive” in each case. The compound was called inactive in [5].
Consider `Cc1cccc(Cc2cnc[nH]2)c1C`, for which the Potency entry in experiment [1], in experiment [9], in [10], in experiment [3], in experiment [4] and in experiment [6] was “inactive” each time. The compound was called inactive in [5].
Consider `COC(=O)c1cc(Oc2ccc(Cl)cc2Cl)ccc1[N+](=O)[O-]`, for which the Potency result in experiment [1], in experiment [4] and in experiment [6] was “inactive” in each case. Moreover, the Potency in [2] is 15.4 µM (active). Also, the compound was classed as inactive in experiment [5].
As to `Cc1ccc2cc3c(ccc4ccccc43)c3c2c1CC3`, the Potency entry in [1], in [9], in experiment [10], in [3], in experiment [4] and in experiment [7] was “inactive” in each case. Further, in experiment [8], the Potency result was “inactive”.
`FC(F)C(F)(F)OCC(Cn1cncn1)c1ccc(Cl)cc1Cl` (centres undefined): the Potency entry in experiment [1], in experiment [4], in [7] and in experiment [8] was “inactive” each time. Further, the Potency in experiment [2] is 19.2 µM (active). In addition, the compound was called inactive in [5].
Regarding `C=CCOC(=O)c1ccccc1N`, the Potency entry in experiment [1], in experiment [9], in experiment [10], in experiment [3] and in experiment [6] was “inactive” in each case. Moreover, in experiment [5], the result was inactive.
With `c1csc(-c2ccc(-c3cccs3)s2)c1`, the Potency entry in experiment [1], in experiment [9], in [3], in experiment [4], in experiment [7] and in experiment [8] was “inactive” throughout.
With `Brc1ccc(Oc2ccc(Br)cc2Br)c(Br)c1`, the Potency result in experiment [1], in experiment [9], in experiment [3], in [4], in experiment [7] and in [8] was “inactive” throughout. Further, in [6], the Potency result was “inactive”. Also, the compound was called inactive in [5].
Turning to `c1ccc(Nc2ccc(Nc3ccccc3)cc2)cc1`, the Potency entry in experiment [1], in [4], in experiment [7] and in experiment [8] was “inactive” throughout. Besides, the Potency in experiment [2] was 6.09 µM (active). Also, the compound was classed as inactive in experiment [5].
With `CN1CCc2cc(Cl)c(O)cc2[C@H]2c3ccccc3CC[C@@H]21`, the Potency entry in experiment [1], in experiment [9], in experiment [3] and in [4] was “inactive” each time. Also, the compound was classed as inactive in experiment [5].
As to `CCN(CC)CCc1c[nH]c2ccccc12`, the Potency entry in experiment [1], in experiment [3], in [4], in [7] and in [8] was “inactive” in each case. Also, the Potency in experiment [9] is 90.4 µM (active). Also, the compound was called inactive in experiment [5].
In the case of `COC(=O)C(C)N(C(=O)c1ccco1)c1c(C)cccc1C` (centres undefined), the Potency entry in experiment [1], in experiment [9], in experiment [3], in [4] and in [6] was “inactive” throughout. For the same compound, the call in experiment [5] was inactive.
As to `Nc1ccc(Cl)cc1C(=O)c1ccccc1F`, the Potency result in experiment [1], in [9], in experiment [3], in [4], in experiment [7] and in experiment [8] was “inactive” throughout. In addition, the Potency result in experiment [6] is “inactive”. Besides, in experiment [5], the compound was called inactive.
In the case of `Cc1ccccc1OP(=O)(Oc1ccccc1C)Oc1ccccc1C`, the Potency result in experiment [1], in experiment [9], in [3], in experiment [7] and in [8] was “inactive” in each case. For the same compound, in experiment [5], the compound was classed as inactive.
Consider `CCC(C)Nc1c([N+](=O)[O-])cc(C(C)(C)C)cc1[N+](=O)[O-]` (centres undefined), for which the Potency entry in experiment [1], in experiment [9], in [3], in [4], in experiment [7] and in experiment [8] was “inactive” each time. Further, the Potency result in [6] was “inactive”. Further, the result in [5] was inactive.
`O=C1C[C@@H]2OCC=C3CN4CC[C@]56c7ccccc7N1[C@H]5[C@H]2[C@H]3C[C@H]46`: the Potency entry in experiment [1], in experiment [2], in experiment [4], in experiment [7] and in experiment [8] was “inactive” in each case. In addition, the outcome in [5] was inactive.
For the compound `CC(C)=CC1C(C(=O)OC(C#N)c2cccc(Oc3ccccc3)c2)C1(C)C` (centres undefined), the Potency entry in experiment [1], in experiment [9], in experiment [10], in experiment [3], in experiment [4] and in experiment [7] was “inactive” in each case. The Potency entry in experiment [8] and in [6] was “inactive” in each case. In addition, the outcome in [5] was inactive.
As for `CO/N=C(/C1=NOCCO1)c1ccccc1Oc1ncnc(Oc2ccccc2Cl)c1F`, the Potency result in experiment [1], in [4], in experiment [7] and in experiment [8] was “inactive” each time. Further, the Potency in [2] was 27.3 µM (active); in experiment [6] it was 9.68 µM (active). For the same compound, the compound was called inactive in [5].
In the case of `CCN1CCC2(CC1)COc1cc3c(cc12)N(C(=O)c1ccc(-c2ccc(-c4nnc(C)o4)cc2C)cc1)CC3`, the Potency entry in experiment [1], in [7] and in experiment [8] was “inactive” throughout. For the same compound, the Potency is 25.2 µM (active) in experiment [9], 8.93 µM (active) in experiment [10] and 15.9 µM (active) in experiment [6].
`O=S1(=O)OCC2C(CO1)C1(Cl)C(Cl)=C(Cl)C2(Cl)C1(Cl)Cl` (centres undefined): the Potency result in experiment [1], in experiment [9], in [10], in experiment [3], in experiment [4] and in [7] was “inactive” in each case. In addition, the Potency entry in experiment [8] and in [6] was “inactive” throughout.
For the compound `CCOP(=O)(Sc1ccccc1)Sc1ccccc1`, the Potency result in experiment [1], in experiment [9], in experiment [10], in [3] and in experiment [4] was “inactive” in each case. Moreover, the call in experiment [5] was inactive.
As to `CSC1=N[C@@](C)(c2ccccc2)C(=O)N1Nc1ccccc1`, the Potency entry in experiment [1], in experiment [4], in experiment [7] and in experiment [8] was “inactive” throughout. In addition, the Potency in [2] is 43.3 µM (active). In experiment [5], the outcome was inactive.
Take `O=[N+]([O-])[O-].[Tl+]`: the Potency result in experiment [1], in experiment [9] and in [4] was “inactive” each time. Also, the compound was called inactive in experiment [5].
Turning to `CCNc1nc(NC(C)C(C)C)nc(SC)n1` (centres undefined), the Potency result in experiment [1], in experiment [9], in experiment [10], in experiment [3], in [4] and in experiment [6] was “inactive” in each case. For the same compound, the compound was called inactive in experiment [5].
For the compound `COc1nc(C)nc(NC(=O)NS(=O)(=O)c2ccccc2Cl)n1`, the Potency result in experiment [1], in experiment [9], in experiment [10], in experiment [3], in experiment [4] and in experiment [7] was “inactive” each time. The Potency result in experiment [8] and in experiment [6] was “inactive” in each case. Moreover, in [5], the outcome was inactive.
With `COc1ccc(Cc2nccc3cc(OC)c(OC)cc23)cc1OC`, the Potency entry in [1], in experiment [2], in experiment [3], in experiment [7] and in [8] was “inactive” each time. For the same compound, in experiment [5], the outcome was inactive. Further, the Potency in experiment [6] was 9.44 µM (active).
Consider `CCc1cccc(C)c1N(C(=O)CCl)[C@@H](C)COC`, for which the Potency result in [1], in [9], in [10], in experiment [3], in experiment [4] and in experiment [7] was “inactive” in each case. The Potency entry in experiment [8] and in [6] was “inactive” throughout. In addition, the compound was classed as inactive in experiment [5].
